Source: the supplement of paper PMC10127200
Structures can show the parent of a compound that is named as a salt.

Assays:
Assay in all cases: Euclidean distance of Cell Painting phenotypic profile (signed KS, 77 features) to DMSO centroid (dimensionless distance); 5 or 10 uM (library dependent); higher = stronger phenotypic change vs DMSO (phenoactivity)
Conditions in all cases: 48 h
786-O = tested on: 786-O
Summary of the method: (§1)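 Stained cells were imaged confocally at 20X with 9 fields per well, after 48 h of exposure to library compounds at 10 or 5 uM (set by library; 0.1% DMSO final). The cells were five cancer lines and a healthy fibroblast line. From the images, Harmony extracted 77 features, each expressed as a signed Kolmogorov-Smirnov statistic relative to same-plate vehicle wells. Phenoactivity is measured as Euclidean distance to the median vehicle profile, using plate-position-corrected, correlation-weighted profiles averaged across replicates at the top dose.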

A549 = tested on: A549
Summary of the method: as §1

DU145 = tested on: DU145
Summary of the method: as §1

FB = tested on: FB
Summary of the method: as §1

HEPG2 = tested on: HEPG2
Summary of the method: as §1

OVCAR4 = tested on: OVCAR4
Summary of the method: as §1

| SMILES | Euclidean distance (786-O) | Euclidean distance (A549) | Euclidean distance (DU145) | Euclidean distance (FB) | Euclidean distance (HEPG2) | Euclidean distance (OVCAR4) |
| --- | --- | --- | --- | --- | --- | --- |
| C[C@@H]1O[C@@H](OC[C@H]2O[C@@H](Oc3c(-c4ccc(OCCO)c(OCCO)c4)oc4cc(OCCO)cc(O)c4c3=O)[C@H](O)[C@@H](O)[C@@H]2O)[C@H](O)[C@H](O)[C@H]1O [Troxerutin] | 1.35 | 0.502 | 0.751 | 0.834 | 0.509 | 0.81 |
| COC(=O)N[C@H](C(=O)N1CCC[C@H]1c1nc(-c2ccc3c(c2)O[C@@H](c2ccccc2)n2c-3cc3cc(-c4c[nH]c([C@@H]5CCCN5C(=O)[C@@H](NC(=O)OC)C(C)C)n4)ccc32)c[nH]1)C(C)C [Elbasvir] | 2.17 | 1.94 | 1.26 | 1.97 | 1.04 | 1.58 |
| CC(C(=O)O)c1ccc2c(c1)Cc1cccnc1O2 (centres undefined) [Pranoprofen] | 1.12 | 0.714 | 1.29 | 1.04 | 0.599 | 0.996 |
| CC[C@]12CCCN3CCc4c(n(c5ccccc45)[C@@](O)(C(=O)OC)C1)[C@@H]32 [Vincamine] | 1.3 | 1.33 | 0.578 | 0.795 | 0.91 | 1.18 |
| O=c1ccn(C2OC(COP(=O)(O)O)C(O)C2O)c(=O)[nH]1 (centres undefined) [Uridine 5'-monophosphate] | 1.18 | 1.21 | 1.33 | 1.3 | 1.01 | 1.23 |
| COc1ccc(C(C)=O)c(O)c1 [Paeonol] | 1.07 | 0.755 | 0.885 | 0.979 | 0.302 | 1.58 |
| C[C@@](Cc1ccc(O)c(O)c1)(NN)C(=O)O [Carbidopa] | 1.38 | 1.06 | 0.985 | 1.1 | 0.878 | 1.05 |
| N[C@@H](CC(=O)N1CCn2c(nnc2C(F)(F)F)C1)Cc1cc(F)c(F)cc1F [Sitagliptin phosphate monohydrate] | 0.554 | 0.819 | 1.11 | 0.644 | 0.395 | 0.956 |
| CC(C)C[C@@H](C=O)NC(=O)[C@H](CC(C)C)NC(=O)[C@H](CC(C)C)NC(=O)OCc1ccccc1 | 3.8 | 3.23 | 3.14 | 3.41 | 3.64 | 4.07 |
| CC(=O)Nc1ccccc1 [Acetanilide] | 0.827 | 0.504 | 0.799 | 0.893 | 0.768 | 1.34 |
| C=CC[C@@H]1/C=C(\C)C[C@H](C)C[C@H](OC)[C@H]2O[C@@](O)(C(=O)C(=O)N3CCCC[C@H]3C(=O)O[C@H](/C(C)=C/[C@@H]3CC[C@@H](O)[C@H](OC)C3)[C@H](C)[C@@H](O)CC1=O)[C@H](C)C[C@@H]2OC [Tacrolimus (FK506)] | 0.986 | 1.47 | 2.38 | 1.07 | 0.59 | 0.647 |
| C[C@H]1O[C@@H](O[C@H]2CC[C@@]3(C)[C@@H](CC[C@]4(C)[C@@H]3C=C[C@]35OC[C@@]6(CCC(C)(C)C[C@H]63)[C@H](O)C[C@]54C)[C@]2(C)CO)[C@H](O)[C@@H](O[C@@H]2O[C@H](CO)[C@@H](O)[C@H](O)[C@H]2O)[C@H]1O [Saikosaponin D] | 2.45 | 2.4 | 5.79 | 1.95 | 4.11 | 2.92 |
| O=C(c1ccc(/C=C/c2n[nH]c3ccccc23)cc1)N1CCNCC1 | 3.16 | 3.89 | 3.66 | 3.31 | 2.78 | 3.53 |
| CN(C)c1ccc(O)c2c1C[C@H]1C[C@H]3[C@H](N(C)C)C(O)=C(C(N)=O)C(=O)[C@@]3(O)C(O)=C1C2=O [Minocycline HCl] | 1.46 | 1.38 | 1.2 | 1.33 | 0.637 | 1.14 |
| CCCCc1oc2ccccc2c1C(=O)c1cc(I)c(OCCN(CC)CC)c(I)c1 [Amiodarone HCl] | 1.56 | 1.84 | 2.02 | 1.95 | 2.01 | 2.4 |
| CC[C@H]1OC(=O)[C@H](C)[C@@H](O[C@H]2C[C@@](C)(OC)[C@@H](O)[C@H](C)O2)[C@H](C)[C@@H](O[C@@H]2O[C@H](C)C[C@H](N(C)C)[C@H]2O)[C@](C)(O)C[C@@H](C)/C(=N\OCOCCOC)[C@H](C)[C@@H](O)[C@]1(C)O [Roxithromycin] | 1.03 | 0.649 | 0.699 | 1.1 | 0.654 | 1.42 |
| COC(=O)N1CCN(Cc2cccc(NC(=O)Nc3ccc(C)nc3)c2F)CC1 | 1.27 | 1.17 | 0.538 | 0.851 | 0.768 | 1.28 |
| COc1cc2nccc(Oc3ccc(NC(=O)NC4CC4)c(Cl)c3)c2cc1C(N)=O [lenvatinib Mesylate] | 1.2 | 1.1 | 1.71 | 3.39 | 0.829 | 2.16 |
| CN(C)CCC=C1c2ccccc2C(C)(C)c2ccccc21 [Melitracen hydrochloride] | 1.33 | 1.82 | 2.27 | 2.65 | 1.5 | 1.37 |
| Cc1cc(Nc2cc(N3CCN(C)CC3)nc(/C=C/c3ccccc3)n2)n[nH]1 [ENMD-2076 L-(+)-Tartaric acid] | 2.7 | 3.58 | 2.34 | 3.64 | 2.99 | 2.91 |
| CC(=O)OCC(=O)[C@@]12OC(C)(C)O[C@@H]1C[C@H]1[C@@H]3C[C@H](F)C4=CC(=O)C=C[C@]4(C)[C@@]3(F)[C@@H](O)C[C@@]12C [Fluocinonide] | 1.34 | 2.13 | 2.47 | 1.51 | 0.846 | 1.99 |
| CCCCOc1cc(C(=O)NCCN(CC)CC)c2ccccc2n1 [Dibucaine HCl] | 1.45 | 1.68 | 1.23 | 1.07 | 1.52 | 1.07 |

| SMILES | Euclidean distance (786-O) | Euclidean distance (A549) | Euclidean distance (DU145) | Euclidean distance (FB) | Euclidean distance (HEPG2) | Euclidean distance (OVCAR4) |
| --- | --- | --- | --- | --- | --- | --- |
| Cc1c(C(N)=O)cc([N+](=O)[O-])cc1[N+](=O)[O-] [Dinitolmide] | 0.913 | 1.4 | 0.756 | 0.814 | 0.831 | 1.38 |
| COc1cc(-c2ncn(/C=C\C(=O)OC(C)C)n2)cc(C(F)(F)F)c1 | 3.51 | 3.05 | 3.45 | 3.74 | 2.56 | 4.53 |
| CCOc1nc2cccc(C(=O)O)c2n1Cc1ccc(-c2ccccc2-c2noc(=O)[nH]2)cc1 [Azilsartan] | 0.834 | 0.784 | 0.835 | 0.563 | 0.88 | 0.784 |
| NS(=O)(=O)NCCNc1nonc1/C(=N/O)Nc1ccc(F)c(Br)c1 | 1.34 | 1.13 | 1.07 | 1.35 | 0.971 | 0.884 |
| CO[C@@H]1[C@@H](O[C@@H]2O[C@H](C)[C@@H](O[C@H]3C[C@@](C)(O)[C@@H](OC(=O)CC(C)C)[C@H](C)O3)[C@H](N(C)C)[C@H]2O)[C@@H](CC=O)C[C@@H](C)[C@@H](O)/C=C/C=C/C[C@@H](C)OC(=O)C[C@H]1OC(C)=O [Josamycin] | 1.22 | 1.07 | 0.712 | 1.59 | 1.01 | 1.06 |
| CN(C)c1cccc(-c2c3c(=O)n(-c4ccccc4Cl)[nH]c3cc(=O)n2C)c1 | 1.01 | 1.99 | 1.08 | 0.844 | 0.852 | 1.39 |
| Clc1ccc2c(N3CCN(CCCN4CCN(c5ccnc6cc(Cl)ccc56)CC4)CC3)ccnc2c1 [Piperaquine phosphate] | 1.59 | 1.33 | 1.11 | 1.45 | 0.952 | 1.25 |
| Nc1nc(F)nc2c1ncn2[C@@H]1O[C@H](CO)[C@@H](O)[C@@H]1O [Fludarabine] | 1.67 | 1.6 | 1.17 | 1.81 | 1.21 | 1.63 |
| COC(=O)N[C@H](C(=O)N1CCC[C@H]1c1ncc(-c2ccc(-c3ccc(-c4cnc([C@@H]5CCCN5C(=O)[C@@H](NC(=O)OC)C(C)C)[nH]4)cc3)cc2)[nH]1)C(C)C | 1.52 | 1.63 | 1.12 | 1 | 0.904 | 1.5 |
| CCCCCCCCCCCCCCCCCC(=O)O [Stearic acid] | 1.24 | 1.11 | 0.794 | 1.08 | 0.463 | 0.768 |
| Nc1nc(N)c2nc(-c3cccc(O)c3)cnc2n1 | 0.828 | 1.47 | 1.28 | 2.43 | 0.858 | 1.9 |
| Cc1cc(-n2c(=O)[nH]c(=O)n(C)c2=O)ccc1Oc1ccc(SC(F)(F)F)cc1 [Toltrazuril] | 1.07 | 0.597 | 0.914 | 0.686 | 0.651 | 1.41 |
| NC(=O)c1ncn([C@@H]2O[C@H](CO)[C@@H](O)[C@H]2O)n1 [Ribavirin] | 0.706 | 0.843 | 0.599 | 0.808 | 0.875 | 0.963 |
| C=C[C@@]1(C)CC(=O)[C@]2(O)[C@@]3(C)[C@@H](O)CCC(C)(C)[C@@H]3[C@H](O)[C@H](OC(C)=O)[C@@]2(C)O1 [Forskolin] | 1.79 | 1.04 | 1.39 | 1.18 | 1.34 | 1.23 |
| CCCCc1nc(-c2ccc(OCCCN(CC)CC)cc2)cn1-c1ccc(Oc2ccc(Cl)cc2)cc1 [Azeliragon] | 6.58 | 4.65 | 0.73 | 3.3 | 1.05 | 1.71 |
| CC1(C)CC(=O)c2c(C(F)(F)F)nn(-c3ccc(C(N)=O)c(N[C@H]4CC[C@H](OC(=O)CN)CC4)c3)c2C1 | 3.85 | 3.38 | 3.89 | 3.31 | 3.05 | 2.62 |
| COc1cc(CNC(=O)CCCCC=CC(C)C)ccc1O [Capsaicin(Vanilloid)] | 1.06 | 1.47 | 1.35 | 0.876 | 0.778 | 1.44 |
| CO/N=C(\C(=O)N[C@@H]1C(=O)N2C(C(=O)O)=CCS[C@H]12)c1csc(N)n1 [Ceftizoxime] | 1.04 | 1.74 | 0.987 | 1.24 | 0.67 | 1.56 |
| O=C(O)C1(c2ccc(-c3ccc(Cl)c(Cl)c3)c(F)c2)CC1 | 0.785 | 1.02 | 1.42 | 1.35 | 1.17 | 1.72 |
| NCc1ccc(S(N)(=O)=O)cc1 [Mafenide hydrochloride] | 1.35 | 0.84 | 0.784 | 0.654 | 0.629 | 1.46 |
| CC(=O)NS(=O)(=O)c1ccc(N)cc1 [Sulfacetamide sodium salt hydrate] | 1.2 | 0.692 | 0.872 | 1.61 | 0.38 | 1.53 |
| O=C1CCc2ccc(OCCCCN3CCN(c4cccc(Cl)c4Cl)CC3)cc2N1 [Aripiprazole] | 1.08 | 0.975 | 0.573 | 0.979 | 0.512 | 1.21 |
